From PubChem BioAssay (NCI) come the findings set out here.

About 83,000 compounds went through this panel and 20% of them were active in at least one assay; those are over-represented in the sample as a whole.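 The test compound was applied at a single concentration to cells in 96-well plates for 48 hours, and percent growth was recorded.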 Values without a mark were called inactive. The source made the active and inactive calls. The calls were made as follows: active = growth percent below 10; inactive = the rest.

Assay in all cases: NCI-60 one-dose screen, 48 h (100 = growth as untreated, 0 = no growth, -100 = all killed)
Holding throughout (conditions): 10 µM

Experiment [1] deals with SN12C renal.
For experiment [2], the system named is UO-31 renal.
For experiment [3], the system named is TK-10 renal.
Experiment [4] concerns ACHN renal.
In experiment [5] the test system is CAKI-1 renal.
The subject of experiment [6] is A498 renal.
The test system of experiment [7] is CCRF-CEM leukemia.
Experiment [8] concerns MOLT-4 leukemia.
Experiment [9] concerns SR leukemia.

As for `CCOC(=O)c1ccoc1`, the growth in experiment [1] is 103%; in experiment [2] it was 95.4%; in experiment [3], 109%; in experiment [4], 96.5%; in [5] it was 98.1%; in experiment [6], 73.7%. Also, the growth in [7] was 100%; in experiment [8] it was 90.1%; in [9], 86.4%.
In the case of `CCCCCCCCCCCC[n+]1ccc(C(N)=O)cc1`, the growth in experiment [1] was 12.3%; in experiment [2], 64.4%; in experiment [3], -28% (active); in experiment [4] it was 87.5%; in experiment [5] it was 41.1%; in experiment [6] it was 78.9%. Further, the growth in [7] was 13%; in experiment [8], 13.6%; in [9] it was 14.5%.
Turning to `COc1cc(Cl)cc(-c2nn(-c3cccc(NC(=O)c4ccc(Cl)c(Cl)c4)c3)cc2-c2ccncc2)c1`, the growth in experiment [1] was 69.6%; in experiment [2], 43.5%; in experiment [3], 104%; in [4], 63.9%; in experiment [5], 63.6%; in experiment [6], -0.943% (active). Moreover, the growth was 59.2% in [7], 54.9% in experiment [8] and 43.6% in [9].
Turning to `COc1ccc(-c2nn(-c3cccc(NC(=O)Nc4ccc(Cl)c(C(F)(F)F)c4)c3)cc2-c2ccncc2)cc1Cl`, the growth in experiment [1] was 21.1%; in [2], -11.2% (active); in experiment [3], 10.3%; in experiment [4], 12.6%; in experiment [5], 9.1% (active); in experiment [6] it was -0.894% (active). Besides, the figures for the growth in [7], in experiment [8] and in experiment [9] were -3.16% (active), -6.09% (active) and -18.4% (active), respectively.
`CN(C)C=Nc1cc(Cl)ccc1Cl`: the growth in experiment [1] is 97.7%; in experiment [2], 100%; in experiment [3], 116%; in experiment [4] it was 109%; in experiment [5] it was 96.5%; in experiment [6], 105%. Besides, the growth in [7] was 97.4%; in experiment [8] it was 108%; in [9], 108%.
For `COc1ccc(-c2nc(-c3nc4ccc(Cl)cc4[nH]3)c3ccccn23)cc1`, the growth was 52.7% in [1]; -24.8% (active) in [2]; -12.1% (active) in experiment [3]; 0.296% (active) in [4]; -13% (active) in [5]; -3.43% (active) in experiment [6]. Further, the growth in experiment [7] was 82.7%; in experiment [8] it was 74.4%; in [9], 40.3%.
With `CCCCCCCCN(CCCCCCCC)CCCCCCCCCN1CCCc2cc(OC)ccc21`, the growth is 82.7% in [1]; 80.4% in experiment [2]; 117% in experiment [3]; 96.5% in [4]; 99.3% in [5]; 96% in [6]. The growth is 85.8% in experiment [7], 85.8% in [8] and 77.5% in experiment [9].
Take `COc1cc2cc3c(nc2cc1OC)CCN3Cc1ccc(NC(=O)Nc2ccc(F)cc2F)cc1`: the growth was 79.9% in experiment [1]; 68.9% in experiment [2]; 94.6% in [3]; 85.2% in experiment [4]; 62.3% in experiment [5]; 49.4% in experiment [6]. Also, the growth in experiment [7] was 71.7%; in experiment [8], 58.9%; in [9] it was 62.1%.
Turning to `O=C(Nc1ccccc1)Nc1cccc(-n2cc(-c3ccncc3)c(-c3ccc(O)c(Cl)c3)n2)c1`, the growth in experiment [1] was 59.1%; in experiment [2], 26.9%; in experiment [3], 88.8%; in [4] it was 43.1%; in [5], 30.1%; in experiment [6] it was 82.5%. For the same molecule, the growth in experiment [7] was 29.9%; in experiment [8] it was 38.3%; in experiment [9], 11.9%.
Take `COc1ccc(/C=C/C(=O)Nc2ccc(-c3nc4ccc(OC)cc4s3)cc2)cc1`: the growth in experiment [1] is 103%; in experiment [2] it was 85.2%; in experiment [3], 109%; in experiment [4], 114%; in [5], 104%; in experiment [6], 97.8%. Further, the growth in [7] is 98.3%; in [8] it was 81.6%; in experiment [9], 86.7%.
For the molecule `CC(=O)O[C@]1(C)CC[C@H]2[C@H](CNCCc3ccc(Cl)cc3)C(=O)O[C@@H]2C2=C(C)C(=O)C[C@H]21`, the growth is 94.2% in experiment [1]; 78.1% in experiment [2]; 97.7% in experiment [3]; 96.2% in experiment [4]; 98.5% in experiment [5]; 86.9% in experiment [6]. For the same molecule, the results for the growth in [7], in experiment [8] and in experiment [9] were 83.6%, 71% and 81.4%, respectively.
`N#CCCN1C/C(=C/c2ccccc2)C(=O)/C(=C/c2ccccc2)C1`: the growth was 25.3% in experiment [1]; 51.6% in experiment [2]; 95.6% in experiment [3]; 8.94% (active) in [4]; 19.1% in experiment [5]; 106% in experiment [6]. Besides, the growth is -1.14% (active) in experiment [7], 4.56% (active) in [8] and -2.02% (active) in experiment [9].
Regarding `COc1cc(/C=C/C(=O)c2ccc(Cl)cc2)ccc1OS(=O)(=O)c1ccc(C)cc1`, the growth in experiment [1] was 86.6%; in experiment [2], 74.2%; in experiment [3], 116%; in experiment [4] it was 94.3%; in experiment [5] it was 82.5%; in experiment [6], 86.3%. Moreover, the growth in [7] was 12.9%; in experiment [8], -2.36% (active); in experiment [9], -13.8% (active).
`O=C1/C(=C\c2ccc(Cl)cc2)CN(C(=O)c2ccccc2)C/C1=C\c1ccc(Cl)cc1`: the growth is 36.8% in experiment [1]; 2.38% (active) in experiment [2]; 94.7% in experiment [3]; 47.4% in experiment [4]; 32.4% in experiment [5]; 84.2% in [6]. In addition, the growth in experiment [7] was 11.2%; in [8], 21.5%; in experiment [9], -20.1% (active).
